# Measured values as given in the supplement of paper PMC8699584.
# Several values for one entry are separate records, joined by “and”; a condition that tells them apart may be missing. Identical values can stand only once. ± gives the standard deviation of the averaged measurements.
# Experiments:
# Molm13 = assay: cell viability relative to DMSO control (bortezomib = 0%); higher = less growth inhibition; conditions: 10 nM; 72 h
# Method in brief: (§1)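 In duplicate runs, a library of 679 approved and investigational compounds in 384-well plates received acute myeloid leukemia cells at 1000 cells per well in 50 µL, with each compound at a single 10 nM dose for 72 h. CellTiter-Glo luminescence, read on an EnVision reader, served as the viability measure. Each plate was normalized by linear regression between DMSO-treated cells (100%) and positive-control-treated cells (0%).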
# Mv4-11 = assay: as above; conditions: 10 nM; 72 h
# Method in brief: as §1
SMILES,cell viability (Molm13),cell viability (Mv4-11)
Nc1nccc(-c2c(-c3ccc(F)cc3)ncn2C2CCCCC2)n1,96.6 ± 18%,114.4 ± 0.84%
N#CC(=C(/N)Sc1ccccc1N)/C(C#N)=C(/N)Sc1ccccc1N,104 ± 12%,129 ± 2.2%
Nc1ncnc2c1c(-c1cnc3[nH]ccc3c1)nn2C1CCCC1,118 ± 2.6%,125 ± 14%
Oc1c2ccccc2c2c3c(cccc13)N=N2,114% and 102%,103% and 104%
CC1(COc2ccc3c(c2)ncn3-c2ccc3cccc(N4CCC(N)CC4)c3n2)COC1 [Crenolanib],14.9 ± 3.8%,18.2 ± 5.8%
CCCCCCCCCCCC(=O)NC[C@]1(C)CCC[C@]2(C)c3ccc(C(C)C)cc3CCC12 (some centres not stated) [Lauric Acid Leelamide],93 ± 7.2%,104 ± 12%
CO[C@H]1C[C@@H]2CC[C@@H](C)[C@@](O)(O2)C(=O)C(=O)N2CCCC[C@H]2C(=O)O[C@H]([C@H](C)C[C@@H]2CC[C@@H](O)[C@H](OC)C2)CC(=O)[C@H](C)/C=C(\C)[C@@H](O)[C@@H](OC)C(=O)[C@H](C)C[C@H](C)/C=C/C=C/C=C/1C [Rapamycin (Sirolimus)],34.4 ± 8.5%,43.3 ± 15%
O=C(NC(NC(=S)Nc1ccc(F)c([N+](=O)[O-])c1)C(Cl)(Cl)Cl)C(c1ccccc1)c1ccccc1 (configuration not stated),109 ± 8.2%,104.1 ± 0.92%
COc1cc(Nc2ncc(F)c(Nc3ccc4c(n3)NC(=O)C(C)(C)O4)n2)cc(OC)c1OC [R406 free base],101.7 ± 0.97%,105 ± 1.6%
NC(=O)c1ncn([C@@H]2O[C@H](CO)[C@@H](O)[C@H]2O)n1 [Ribavirin],98.7 ± 13%,106 ± 5.6%
CNc1nc(-c2ccc3c(N)n[nH]c3c2)cc(N2C[C@@H](C(=O)NC3CCCCC3)CC[C@H]2C)n1,112 ± 2.6%,99.15 ± 0.68%
